{
  "source": "PubChem BioAssay (NCI)",
  "note": "“And” between values parts separate entries of the source, which are not always exact repeats. Equal values may be shown once. The panel holds about 83,000 compounds, 20% with a hit somewhere; the sample as a whole holds those more often.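 Interpretation: 100, growth as untreated; towards 0, rising growth inhibition; 0, no net growth; 0 to -100, cell death. Compounds scoring below 10 were considered active.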 The source made the active and inactive calls.",
  "data": [
    {"system": "MDA-MB-468 breast", "assay": "NCI-60 one-dose screen, 48 h (100 = growth as untreated, 0 = no growth, -100 = all killed)", "conditions": "10 µM unless noted", "values": [
      {"compound": "CN1CCN(C(=O)/C=C/c2ccc([N+](=O)[O-])o2)CC1", "growth": "77.4% (inactive)"},
      {"compound": "Cc1ccc(-c2nc(/C=C3/C(=O)N(C)c4ccc(F)cc43)c3ccccn23)cc1", "growth": "101% (inactive)"},
      {"compound": "O=c1c2cc(F)ccc2sc2c(NCCN3CCCC3)nc3ccccc3c12", "growth": "65.8% (inactive)"},
      {"compound": "COC(=O)c1nc(-c2ccc(C)cc2)oc1S(=O)(=O)c1ccc(Cl)cc1", "growth": "101% (inactive)"},
      {"compound": "CCCCCCCCCCCCCCCCNCCC[C@@H](C)[C@H]1CC[C@H]2[C@@H]3[C@H](OCCCN)C[C@@H]4C[C@H](OCCCN)CC[C@]4(C)[C@H]3C[C@H](OCCCN)[C@]12C", "growth": "-55.2% (active)"},
      {"compound": "COC(=O)Nc1nc2ccc(C(=O)c3ccccc3)cc2[nH]1", "growth": "-13.7% (active)"},
      {"compound": "Cc1cc(F)ccc1S(=O)(=O)Nc1cc(-c2c(O)ccc3ccccc23)c(O)c2ccccc12", "growth": "-1.51% (active)"},
      {"compound": "COc1ccc(C(=O)Nc2ncc(Cc3ccc(Cl)cc3)s2)cc1", "growth": "24.6% (inactive)"},
      {"compound": "C[n+]1c2ccccc2c(NC2CCNCC2)c2[nH]c3ccccc3c21", "growth": "-72.5% (active)"},
      {"compound": "Nc1nccc2c1ccn2-c1ccc(NC(=O)Nc2cccc(C(F)(F)F)c2)cc1", "growth": "72.8% (inactive)"},
      {"compound": "CC1C(c2ccccc2)OCCN1C(=S)Nc1ccc(S(=O)(=O)N2CCCCC2)cc1", "note": "(stereo not given)", "growth": "80.4% (inactive)"},
      {"compound": "CCOC(=O)C1=C(N)Oc2c(sc3c(CC)cccc23)C1c1ccc(F)cc1", "note": "(stereo not given)", "growth": "46.1% (inactive)"},
      {"compound": "CCOC(=O)c1cc2c(n1Cc1ccccc1)-c1oncc1CC2", "growth": "40.1% (inactive)"},
      {"compound": "O=c1c(-c2nc3ccccc3[nH]2)cc2ccccc2n1Cc1cn(Cc2ccc(F)cc2)nn1", "growth": "4.78% (active)"},
      {"compound": "CN(C)c1ccc(N=Nc2cccc3ccccc23)cc1", "growth": "-26.6% (active)"},
      {"compound": "O=[N+]([O-])c1ccc2[nH]c(=S)n(/C=C(/c3ccc(Cl)cc3Cl)S(=O)(=O)Cc3ccc(Cl)cc3Cl)c2c1", "growth": "111% (inactive)"},
      {"compound": "CCC1=C[C@@H]2C[C@]3(C(=O)OC)c4[nH]c5ccccc5c4CC[N@+](CC(=O)Nc4cc5c(cc4OC)N(C)[C@H]4[C@@](O)(C(=O)OC)[C@H](OC(C)=O)[C@]6(CC)C=CCN7CC[C@]54[C@@H]76)(C2)[C@H]13", "growth": "111% (inactive)"},
      {"compound": "COc1ccc2c(c1)oc1c3[nH]c4ccccc4c3c3c(c21)C(=O)N(O)C3=O", "growth": "-17.7% (active)"},
      {"compound": "NC(=S)N/N=C\\c1nccc2c(C(F)(F)C(F)(F)C(F)(F)F)cccc12", "growth": "-69.7% (active)"},
      {"compound": "O=C1/C(=C/C=C/c2ccco2)SC(=S)N1Cc1ccccc1", "growth": "58.5% (inactive)"},
      {"compound": "Oc1ccc2ccccc2c1C1NN=C(c2ccccc2)S1", "note": "(stereo not given)", "growth": "3.89% (active)"},
      {"compound": "C=C(c1ccc(OC)c(/C=C/C(=O)c2cc(OC)c(OC)c(OC)c2)c1)c1cc(OC)c(OC)c(OC)c1", "growth": "-8.58% (active)"},
      {"compound": "Nc1ccccc1NC(=O)c1ccc(CSc2nc(N3CCOCC3)c3cccn3n2)cc1", "growth": "-11.1% (active)"},
      {"compound": "NS(=O)(=O)c1ccccc1NC(=O)Nc1nc2ccccc2s1", "growth": "104% (inactive)"},
      {"compound": "CCN(CC)c1ccc(/C=N/NC(=O)CSc2nc3ccccc3c(=O)n2Cc2ccc(S(N)(=O)=O)cc2)c(O)c1", "growth": "-11% (active)"},
      {"compound": "CN(C)c1ccc(N=Nc2ccc3ccccc3c2)cc1", "growth": "5.06% (active)"},
      {"compound": "CC(=O)[C@@H]1CCC=C2CC[C@]3(C)[C@@H](CC[C@@H]4[C@@]5(C)CCCNC(C)(C)[C@@H]5CC[C@]43C)[C@H]21", "growth": "-77.9% (active)"},
      {"compound": "Nc1ncnc2c1C(c1ccccc1)c1ccc3ccccc3c1O2", "note": "(stereo not given)", "growth": "86.5% (inactive)"},
      {"compound": "O=C(Nc1cccc(-c2ccc(N3CCOCC3)nn2)c1)Nc1cccc(C(F)(F)F)c1", "growth": "29.1% (inactive)"},
      {"compound": "CN1CCN(CCC=C2c3ccccc3Sc3ccc(S(=O)(=O)N(C)C)cc32)CC1", "growth": "21.1% (inactive)"},
      {"compound": "CNC(=O)c1cn(C2CC2)c2cc(N3CCN(C(=O)c4cc(OC)c(OC)c(OC)c4)CC3)c(F)cc2c1=O", "growth": "103% (inactive)"},
      {"compound": "CN(C)CCCNC(=O)C(c1ccccc1)c1ccccc1", "growth": "111% (inactive)"},
      {"compound": "CCN(CC)C(=S)SSC(=S)N(CC)CC", "growth": "77.7% (inactive) and 111% (inactive)"},
      {"compound": "FC(F)(F)c1cn(CC2CNC2)c2ncnc(Cl)c12", "growth": "111% (inactive)"},
      {"compound": "Cn1ccnc1C(=O)/C=C/c1ccc(CNC(=O)c2c(F)c(F)c(F)c(F)c2F)cc1", "growth": "26.8% (inactive)"},
      {"compound": "COC(=O)[C@]12CC[C@@H](C)[C@H](C)[C@@H]1C1=CC[C@@H]3[C@@]4(C)C=C(O)C(=O)C(C)=C4CC[C@@]3(C)[C@]1(C)CC2", "growth": "10.6% (inactive)"},
      {"compound": "N#C/C(=C\\c1ccc([N+](=O)[O-])s1)c1nc2cc(Cl)ccc2s1", "growth": "93.7% (inactive)"},
      {"compound": "Cn1cnc([N+](=O)[O-])c1Sc1nnc(-c2ccccc2)c(-c2ccccc2)n1", "growth": "64.8% (inactive)"},
      {"compound": "COc1ccc(S(=O)(=O)Oc2ccc(-c3sc4cc(OS(=O)(=O)c5ccc(OC)cc5)ccc4c3C(=O)c3ccc(OCCN4CCCCC4)cc3)cc2)cc1", "growth": "94.3% (inactive)"},
      {"compound": "Cc1ccc2c(c1)c1nc3cc(C)c(C)cc3nc1n2CCN(C)C", "growth": "-2.86% (active)"}
    ]}
  ]
}
